Results from PubChem BioAssay (NCATS).
Inconclusive results are not listed. A call without a number means that no potency is given here. Values without a mark were called inactive. Activity calls are given as the source filed them. Calls follow the shape of the dose curve; as a rule, active = well fitted inhibition curve with a large enough effect; inconclusive = small, poorly fitted or top-dose-only effect; inactive = no such curve, though single readings can be large or run the other way.

tested on: Zika virus NS2B-NS3 protease (unlinked complex); assay: Primary screen GU Rhodamine qHTS for Zika virus inhibitors: Unlinked NS2B-NS3 protease assay (AID 1347159); conditions: Recombinant ZIKV NS2B-NS3 protease, Rhodamine110 substrate fluorescence; series mostly up to 107 µM; also: nearly all actives have a fitted effect of over 60% in size
Method in brief: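 Buffer 10 mM Tris-HCl pH 8.0, 0.01% Tween 20. Unlinked protease 25 nM; compound preincubation 15 min, RT, protected from light. Substrate Rhod110, 1.5 microM; ~15% conversion in 15 min.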
Potency is read from the fitted curve at half-maximal effect.

Q: How did the Potency turn out when C[C@@](O)(COc1ccc(C#N)cc1)C(=O)Nc1ccc(C#N)c(C(F)(F)F)c1 was run?
A: inactive

Q: N#CC(OC1OC(COC2OC(CO)C(O)C(O)C2O)C(O)C(O)C1O)c1ccccc1 (stereo not drawn) was tested. Which Potency did it give?
A: inactive

Q: How did the Potency turn out when C[C@H](NC(=O)Cc1cc(F)cc(F)c1)C(=O)N[C@@H]1N=C(c2ccccc2)c2ccccc2N(C)C1=O was run?
A: inactive

Q: With COC1C(O)C(OC2CCC3(C=O)C(CCC4C3CCC3(C)C(C5=CC(=O)OC5)CCC43O)C2)OC(C)C1OC1OC(CO)C(O)C(O)C1O (stereo not drawn) as the compound, how does the Potency read?
A: inactive

Q: C1=C2CCCN[C@H]2[C@@H]2C[C@H]1[C@H]1CCCCN1C2 was tested. Which Potency did it give?
A: inactive

Q: How did the Potency turn out when C=C[C@H]1CN2CC[C@H]1C[C@@H]2[C@@H](O)c1ccnc2ccccc12 was run?
A: inactive

Q: How did the Potency turn out when O=C1C[C@@H]2OCC=C3CN4CC[C@]56c7ccccc7N1[C@H]5[C@H]2[C@H]3C[C@H]46 was run?
A: inactive

Q: Which Potency does the source give for CN1[C@H]2C[C@H](OC(=O)[C@H](CO)c3ccccc3)C[C@@H]1[C@@H](O)C2 here?
A: inactive

Q: CN1C(=O)c2ccccc2NC(=O)C1Cc1ccccc1 (stereo not drawn) was tested. Which Potency did it give?
A: inactive

Q: COCC1OC(=O)c2coc3c2C1(C)C1=C(C3=O)C2CCC(=O)C2(C)CC1O (stereo not drawn) was tested. Which Potency did it give?
A: inactive

Q: For C=CC(C)(O)CC/C=C(\C)C(=O)O[C@H]1[C@H](O)[C@@H](CO)O[C@@H](OC(=O)[C@]23CCC(C)(C)CC2C2=CCC4[C@@]5(C)CC[C@H](O[C@@H]6O[C@H](CO[C@@H]7OC[C@H](O)[C@H](O)[C@H]7O[C@@H]7OC[C@@H](O)[C@H](O)[C@H]7O)[C@@H](O)[C@H](O)[C@H]6O)C(C)(C)C5CC[C@@]4(C)[C@]2(C)CC3)[C@@H]1OC1OC(C)C(O[C@@H]2OC[C@@H](O)[C@H](O[C@@H]3OC[C@@H](O)[C@H](O)[C@H]3O)[C@H]2O)C(O)C1O (stereo partly drawn), which activity change, negative = inhibition is on record?
A: 50.7% [at 19.1 µM]

Q: CN1C(=O)c2ccccc2NC(=O)[C@]12O[C@@H]2c1ccccc1 was tested. Which Potency did it give?
A: inactive

Q: CC(C)(C)c1cc(C(C)(C)C)c2c(c1)C(O)(C(F)(F)F)C(=O)O2 (stereo not drawn) was tested. Which Potency did it give?
A: 7.94 µM (active)

Q: Which Potency does the source give for OCCCCC#Cc1cncc(OC[C@@H]2CCN2)c1 here?
A: inactive

Q: With C[C@H]1O[C@@H](O[C@H]2C[C@@H](O)[C@]3(CO)C4C(CC[C@]3(O)C2)[C@@]2(O)CC[C@H](C3=CC(=O)OC3)[C@@]2(C)C[C@H]4O)[C@@H](O)[C@@H](O)[C@H]1O (stereo partly drawn) as the compound, how does the Potency read?
A: inactive

Q: How did the activity change, negative = inhibition turn out when C/C=C(\C)C(=O)O[C@H]1[C@H](OC(C)=O)[C@]2(CO)[C@H](O)[C@H](O)[C@]3(C)C(=CCC4[C@@]5(C)CC[C@H](O[C@@H]6O[C@H](C(=O)O)[C@@H](O)[C@H](O[C@@H]7OC[C@H](O)[C@H](O[C@@H]8OC[C@H](O)[C@H](O)[C@H]8O)[C@H]7O)[C@H]6O[C@@H]6O[C@H](CO)[C@@H](O)[C@H](O)[C@H]6O)C(C)(C)C5CC[C@]43C)[C@@H]2CC1(C)C (stereo partly drawn) was run?
A: -9.49% [at 19.1 µM]

Q: How did the Potency turn out when Cc1cccc(NC(=O)N[C@@H]2N=C(c3ccccc3)c3ccccc3N(C)C2=O)c1 was run?
A: inactive

Q: How did the Potency turn out when Cn1ncnc1COc1nn2c(-c3c(F)cccc3F)nnc2cc1C1CCC1 was run?
A: inactive

Q: COC1C(O)C(C)OC(OC2C(CO)O[C@@H](O[C@@H]3CC4CCC5C(CC[C@]6(C)[C@@H](C7=CC(=O)OC7)CC[C@]56O)[C@@]4(C)[C@H](O)C3)C(O)C2O)C1O (stereo partly drawn) was tested. Which Potency did it give?
A: inactive

Q: How did the activity change, negative = inhibition turn out when Oc1ccc2c3c1O[C@H]1[C@H](N(CCCl)CCCl)CC[C@@]4(O)[C@@H](C2)N(CC2CC2)CC[C@]314 was run?
A: -3.74% [at 19.1 µM]

Q: CCc1c(C(=O)C(N)=O)c2c(OCC(=O)OC)cccc2n1Cc1ccccc1 was tested. Which Potency did it give?
A: inactive

Q: For COC1CC(OC2CCC3(C)C(=CCC4C3CCC3(C)C(C(C)OC5OC(COC6OC(CO)C(O)C(O)C6O)C(O)C(O)C5O)CCC43O)C2)OC(C)C1OC1OC(C)C(O)C(OC)C1O (stereo not drawn), which Potency is on record?
A: inactive

Q: With COC1=CC(=O)O[C@@H](CCc2ccccc2)C1 as the compound, how does the Potency read?
A: inactive

Q: For COC1CC(OC2CCC3(C=O)C(CCC4C3CCC3(C)C(C5=CC(=O)OC5)CCC43O)C2)OC(C)C1OC1OC(CO)C(O)C(O)C1O (stereo not drawn), which Potency is on record?
A: inactive

Q: How did the Potency turn out when CCCN1CCO[C@H]2c3cc(O)ccc3OC[C@@H]21 was run?
A: inactive

Q: How did the Potency turn out when CC(C)=C1CC[C@]23CO[C@H](C2)[C@@](O)(C(=O)O)CCC13 (stereo partly drawn) was run?
A: inactive

Q: How did the Potency turn out when Cc1c(Cl)cccc1S(=O)(=O)Nc1nc(CC(=O)N2CCN(C)CC2)cs1 was run?
A: inactive

Q: Which Potency does the source give for COC1CC(O[C@H]2CC[C@]3(C=O)C4CC[C@]5(C)[C@@H](C6=CC(=O)OC6)CC[C@]5(O)[C@@H]4CC[C@]3(O)C2)OC(C)C1O[C@@H]1O[C@H](CO)[C@@H](O)[C@H](O)[C@H]1O (stereo partly drawn) here?
A: inactive
